Data: PubChem BioAssay AID1035475 (Broad Institute, 2014)
Results with a measured potency or affinity are listed apart. Records with an inconclusive call do not appear. Values without a mark were called inactive.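 Rule for the calls: active = fluorescent signal drops by 40% or more, counted as a hit; inconclusive = no clear call, values can overlap the other calls; inactive = the rest, including any activity in the opposite direction.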

test: inhibitors of fibronectin matrix deposition, dose response, AH1F cells, Alexa488-FN fluorescence, cherry-picks (AID 1035475); conditions: AH1F fibroblasts, overnight; series mostly up to 35 µM; activity change, negative = inhibition: at the top concentration;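 note: AH1F fibroblasts incorporating labeled fibronectin into their extracellular matrix; 0% = neutral control wells and -100% = wells without labeled fibronectin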

Row | Compound | activity change, negative = inhibition
1 | CO[C@H]1CN(C)C(=O)c2cc(NC(=O)Nc3ccc(Cl)c(Cl)c3)ccc2OC[C@@H](C)NC[C@@H]1C | 13.7%
2 | CO[C@H]1CN(C)C(=O)c2ccc(NC(=O)Nc3ccc(Cl)c(Cl)c3)cc2OC[C@H](C)NC[C@H]1C | -31.4%
3 | C[C@H]1CN([C@@H](C)CO)C(=O)c2cc(-c3ccccc3)cnc2O[C@H]1CN(C)Cc1ccccc1 | 34.5%
4 | CO[C@@H]1CN(C)C(=O)c2ccc(NC(=O)c3ccc(-c4ccccc4)cc3)cc2OC[C@@H](C)NC[C@@H]1C | 6.9%
5 | N#C[C@@H]1[C@@H](c2ccccc2C2=CCCCC2)[C@@H](CO)N1S(=O)(=O)c1ccccc1 | 35.2% [at 30 µM]
6 | CO[C@@H]1CN(C)C(=O)c2cc(NC(=O)Nc3ccc(Cl)c(Cl)c3)ccc2OC[C@H](C)NC[C@H]1C | -1.63%
7 | CO[C@H]1CN(C)C(=O)c2cc(NC(C)=O)ccc2OC[C@@H](C)N(C(=O)CN2CCOCC2)C[C@H]1C | 43.6%
8 | COCC(=O)Nc1ccc2c(c1)C(=O)N(C)[C@@H]1CC[C@@H](CC(=O)NCc3ccccc3Cl)O[C@@H]1CO2 | 40%
9 | CN(C)C(=O)c1ccc(-c2ccc3c(c2)[C@H]2[C@H](CCN2C(=O)c2ccc(F)cc2)[C@H](CO)N3C)cc1 | 29.3%
10 | Cc1oc2ccc(O)cc2c1C(=O)c1ccc(Br)cc1 | -1.76%
11 | O=C(CSc1nc2ncc(Cl)cc2[nH]1)c1c[nH]c2ccccc12 | -35.1%
12 | CO[C@H]1CN(C)C(=O)c2cc(NC(=O)Nc3ccc(Cl)c(Cl)c3)ccc2OC[C@H](C)NC[C@@H]1C | -15.6%
13 | COC(=O)C[C@@H]1CC[C@@H]2[C@@H](COc3ccc(NC(=O)Cc4cccs4)cc3C(=O)N2C)O1 | 1.6%
14 | CCN(Cc1ccncc1)C(=O)c1ccc2c(c1)S(=O)(=O)c1ccccc1C2=O | -11.4%
15 | COC(=O)C[C@H]1CC[C@@H]2[C@H](COc3ccc(NC(=O)Cc4cccs4)cc3C(=O)N2C)O1 | 10.4%
16 | O=C(CN1CCCC1)Nc1ccc(Oc2ccc(NC(=O)CN3CCCC3)cc2)cc1 | -14.8%
17 | O=c1c2cc(N3CCOCC3)ccc2[nH]c(=S)n1Cc1ccc(Cl)cc1 | -36.2%
18 | CO[C@H]1CN(C)C(=O)c2cc(NC(=O)Nc3cc(Cl)cc(Cl)c3)ccc2OC[C@@H](C)NC[C@H]1C | -22.9%
19 | O=S(=O)(c1ccccc1F)N1CC[C@H]2[C@H](CO)Nc3ccc(-c4cccc(F)c4)cc3[C@H]21 | 11.5%
20 | CO[C@H]1CN(C)C(=O)c2ccc(NC(=O)Nc3cc(Cl)cc(Cl)c3)cc2OC[C@H](C)NC[C@@H]1C | 5.11%
21 | C[C@H](CO)N1C[C@H](C)[C@@H](CN(C)Cc2ccc(-c3ccccc3)cc2)Oc2ccc(NC(=O)CCCN(C)C)cc2C1=O | 27%
22 | O=S(=O)(c1ccccc1F)N1CC[C@@H]2[C@H](CO)Nc3ccc(-c4cccc(F)c4)cc3[C@@H]21 | 21.5%
